Sfp PPTase inh = inhibitors of Bacillus subtilis Sfp phosphopantetheinyl transferase. Biochemical Sfp PPTase activity, qHTS. hit rate 3.5% among 310,000. Potency, µM, for the others: largest response in the series, negative = inhibition, most hits filed as inhibitors;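 also: the enzyme is Sfp with the accession as filed and its product quenches rhodamine fluorescence; 0% = enzyme reaction without inhibitor and -100% = no enzyme wells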
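Fluorescence-quenching assay with 15 nM Sfp, 5 uM rhodamine-CoA and 12.5 uM BHQ-2-labelled ybbR peptide in pH 7.6 Hepes/MgCl2 buffer. Enzyme was pre-incubated with compound for 15 min at room temperature. Rate was taken from the 30-min fluorescence change (525/598 nm).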
G9a block = inhibitors of human histone lysine methyltransferase G9a. Q96KQ7. G9a H3K9 monomethylation, AlphaScreen, 2 h. Potency, µM (series often up to 102 µM), for inactives: top-dose activity, negative = inhibition, hits mostly inhibitors. hit rate 8.8% among 350,000; also: % is scaled to controls: 0 for no effect and ±100 for the full control effect; nearly all actives have a fitted effect of over 75% in size
Target sequence (Q96KQ7 913-1193 limits assumed): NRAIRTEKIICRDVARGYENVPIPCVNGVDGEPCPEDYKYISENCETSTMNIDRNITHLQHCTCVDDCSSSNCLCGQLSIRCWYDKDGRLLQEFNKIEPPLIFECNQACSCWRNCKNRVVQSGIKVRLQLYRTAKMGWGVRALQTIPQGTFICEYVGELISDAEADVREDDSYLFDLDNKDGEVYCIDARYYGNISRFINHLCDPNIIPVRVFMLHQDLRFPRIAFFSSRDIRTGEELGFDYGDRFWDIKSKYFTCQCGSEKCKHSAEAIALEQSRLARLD
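Compounds were preincubated with 20 nM G9a for 15 min, after which biotinylated H3K9 peptide (500 nM) and SAM (20 uM) started a 2 h room-temperature reaction. Monomethylated product was quantified by antibody-based AlphaScreen chemiluminescence.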
JMJD2A Tudor = inhibitors of human JMJD2A Tudor domain; O75164; AlphaScreen JMJD2A-Tudor / H3K4me3 peptide binding; Potency, µM (series often up to 114 µM), for inactives: top-dose activity change, negative = inhibition, hits mostly inhibitors; hit rate 4.4% among 390,000; also: % is scaled to controls: 0 for no effect and ±100 for the full control effect; nearly all actives have a fitted effect of over 50% in size
HP1b binding inh = HP1-beta chromodomain-methylated histone interaction inhibition; P83916; AlphaScreen HP1-beta / biotin-H3K9me3 peptide binding; hit rate 0.56% among 390,000; AID 540317; Potency, µM (titrated, usually from 114 µM), without a hit: at the top dose activity change, negative = inhibition, hits mostly inhibitors; also: nearly all actives have a fitted effect of over 70% in size
Target sequence (P83916 whole entry, looked up): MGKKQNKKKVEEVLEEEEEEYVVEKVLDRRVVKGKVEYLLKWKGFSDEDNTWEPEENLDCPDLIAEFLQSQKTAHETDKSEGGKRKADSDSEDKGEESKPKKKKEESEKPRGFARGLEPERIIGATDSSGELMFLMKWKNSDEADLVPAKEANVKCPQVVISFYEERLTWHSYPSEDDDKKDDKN
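Compound inhibition of the preformed complex between 50 nM HP1-beta and 50 nM biotinylated H3K9me3 peptide was read by AlphaScreen. Buffer was PBS pH 7.4 with 0.01% Tween-20. Incubations ran 30 min at room temperature, with 10 ug/mL donor/acceptor beads.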
12-LOX inh = blocks human arachidonate 12S-lipoxygenase | P18054 | purified 12hLO, xylenol orange hydroperoxide absorbance | Potency, µM (top dose mostly 108 µM), inactives show at the top dose activity change, negative = inhibition, hits mostly inhibitors | hit rate 1.1% among 580,000 | AID 1671190; also: % is scaled to controls: 0 for no effect and ±100 for the full control effect
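Purified human 12hLO (150 nM final) in 25 mM Hepes, 0.01% Triton X-100, pH 7.0 was preincubated 15 min at room temperature with compound. Then 40 uM arachidonic acid was added, 30 min. Hydroperoxide was read by Fe-XO absorbance ratio 573/405 nm.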
BAZ2B inh = inhibitors of human BAZ2B bromodomain | Q9UIF8 | AlphaScreen BAZ2B-H3K14Ac peptide displacement | Potency, µM (titrated, usually from 114 µM), for inactives: at the top dose activity change, negative = inhibition, hits mostly inhibitors | hit rate 4.4% among 360,000 | AID 504333; also: % is scaled to controls: 0 for no effect and ±100 for the full control effect; nearly all actives have a fitted effect of over 60% in size
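Complex of BAZ2B and biotin-H3K14Ac (50 nM apiece) forms over 30 min at RT, then faces library compounds up to 110 uM for another 30 min; AlphaScreen beads added, 20 min dark incubation, luminescence read.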
* hit, by the source's call; ? = inconclusive; . = no result given; ! = not active in a repeat; [ ] = remark or other dose. This is a sample that favours compounds with a hit; in the whole collection about 8.7% have one here. Calls follow the shape of the dose curve; as a rule, active = well fitted curve in the direction sought with a large enough effect; inconclusive = small, poorly fitted or top-dose-only effect, or another doubt; inactive = no such curve, though single readings can be large; an effect the other way counts as inactive or inconclusive. Potency is read from the fitted curve at half-maximal effect.

SMILES | Sfp PPTase inh | G9a block | JMJD2A Tudor | HP1b binding inh | 12-LOX inh | BAZ2B inh
CCCCNS(=O)(=O)c1ccc2nc(SCC(=O)Nc3sccc3C#N)[nH]c2c1 | 63µM* | 71µM* | -18% | 12% | -4% | 9%
CN(C)S(=O)(=O)c1cccc(NC(=S)N/N=C/c2cccc(O)c2)c1 | 18% | 0% | -4% | 19% | -8% | 0%
O=C(NC1CCCC1)c1cc(C2CC2)nc2onc(C3CCCN3)c12 (stereo not drawn) | . | . | . | . | 2%[6.33 µM] | .
Cc1ccccc1N1CCN(C2CCCN(C(=O)c3ccc(Cl)s3)C2)CC1 (stereo not drawn) | 7% | -15% | -16% | 6% | 0% | -35%
COCCOC(=O)c1c(C)nc(SCC(=O)Nc2ccc(OC)cc2)c(C#N)c1-c1ccco1 | -7% | 45µM* | -10%[11.4 µM] | 34% | 56% | 5%
N#CC1=C2N=C(N)c3c(sc4c3CCCCC4)N2C2=C(C(=O)CCC2)C1c1ccccc1 (stereo not drawn) | -25% | -9%[59 µM] | ? | -6% | -28% | 45µM*
O=C(Cn1nc(-c2ccc(F)cc2)ccc1=O)NC1CCCc2c1[nH]c1ccccc21 (stereo not drawn) | . | . | . | . | 35µM* | .
Cc1ccc(-c2nnc(C3CN(C(=O)CC4CCCCC4)CC34CCOCC4)o2)cc1 (stereo not drawn) | . | . | . | . | 31% | .
COc1cccc(NC(=O)CSc2nc3c(=O)[nH]cnc3n2C)c1 | . | . | . | . | 75% | .
CN=C(Nc1cc(Cl)ccc1Cl)SC1CC(=O)N(c2ccc(C(=O)OC)cc2)C1=O (stereo not drawn) | 28% | 50µM* | -14% | 12% | -8% | 4%
CS(=O)(=O)N1CCCC(C(=O)Nc2ccccc2F)C1 (stereo not drawn) | 18% | 47% | -10% | 37% | 16% | -13%
S=C(NCCCCNC(=S)NCc1ccccc1)NCc1ccccc1 | -12% | 45µM* | -1% | -11% | ? | -20%
Cc1ccc(CNC(=O)COC(=O)c2cncc(Br)c2)cc1 | 3% | ? | -4% | 47% | 2% | -2%
CC1CCN(S(=O)(=O)c2ccc(NC(=O)Cc3cccs3)cc2)CC1 | 2% | ? | 50µM* | 1% | ? | ?
O=[N+]([O-])/C(C(Cl)=C(Cl)Cl)=C(/Sc1ccccc1)N1CCCCC1 | -4% | . | ? | -36% | ? | 35µM*
Cc1ccc(S(=O)(=O)NCC(=O)N(c2ccccc2)C(C(=O)NCc2ccccc2)c2ccco2)cc1 (stereo not drawn) | 79µM* | -5%[59 µM] | -30% | -2% | -32% | 0%
O=C([C@@H]1C[C@H](Oc2ccccc2)CN1C(=O)C1CCCCC1)N1CCOCC1 | . | . | . | . | 23% | .
CCN1CCCC1CNC(=O)CC(C)C (stereo not drawn) | . | . | . | . | 7% | .
O=C(CN1C(=O)COc2ccc(C(=O)COc3cccc(F)c3)cc21)NCc1ccc(F)cc1 | . | . | . | . | -17% | .
CCOC(=O)c1cnc2c(OC)cccc2c1Nc1ccccc1C(=O)O | . | . | . | . | -15% | .
Cc1oc(-c2cccc(Cl)c2)nc1CN1CCCC(C(=O)NCc2ccc(Cl)cc2)C1 (stereo not drawn) | . | -45%[59 µM] | ? | 4% | ? | ?
Cc1cc(NC2CCCCC2)nc(NCc2ccccc2)n1 | -22% | -4% | -27% | 19% | ? | -5%
O=S(=O)(c1cccc(Cl)c1Cl)N1CCN(C(=S)NCCCN2CCOCC2)CC1 | -20% | 35µM* | 1.6µM* | 28µM* | ? | 50µM*
Cc1nc2sc(C(c3ccco3)N3CCN(c4ccc(F)cc4)CC3)c(O)n2n1 (stereo not drawn) | 45µM* | . | -22% | 19% | -8% | ?
COc1ccc(NC(=O)CN(C)S(=O)(=O)c2ccc(C)cc2)c([N+](=O)[O-])c1 | 32% | 32µM* | -13% | 12% | -20% | -6%
SMILES | Sfp PPTase inh | G9a block | JMJD2A Tudor | HP1b binding inh | 12-LOX inh | BAZ2B inh
Cc1ccc(-n2[nH]c(C)c(/C=N/n3c(C)nc4ccccc4c3=O)c2=O)cc1 | -2% | -6% | -14% | 32% | 5% | 4%
CCCCn1c(N)c(N(CCOC)C(=O)C2CCN(C(=O)c3ccc(Cl)cc3)CC2)c(=O)[nH]c1=O | . | 56µM* | -3% | 35% | -16% | -6%
NC(=O)c1c(NC(=O)c2ccncc2)sc2c1CCCC2 | 9% | ? | -18% | 29% | -20% | 1%
CC(C)c1ccccc1NC(=O)CNCCc1ccc(C(F)(F)F)cc1 | 79µM* | -9%[12.7 µM] | 14µM* | ? | -25% | 45µM*
COc1ccc(Cn2c3ccc(OC)cc3c3nc4ccccc4nc32)cc1 | 1% | 50%[59 µM] | 9% | 37% | ? | 13%
Fc1cccc(/C=N/Nc2nncc3ccccc23)c1 | -9% | 11% | 20µM* | 17% | 0% | -34%
Cc1ccc2oc(=O)cc(CSc3nc(C)cc(C)c3C#N)c2c1 | . | . | . | . | 61% | .
O=C(CSc1nc2cc(Cl)c(Cl)cc2[nH]1)c1ccc2c(c1)OCO2 | ? | 11µM* | -7% | 26% | ? | 13%
COc1ccc(OC)c(NC(=S)NCCC(c2ccccc2)c2ccccc2)c1 | . | . | ? | ? | 8.9µM* | .
O=C(CCN1C(=O)/C(=C/c2ccccc2)SC1=S)Nc1ccccn1 | 10% | -11% | ? | 25% | 36% | ?
CCc1c(C)[nH]n(-c2nc(-c3ccccc3)cs2)c1=O | 5% | 50µM* | -18%[11.4 µM] | 0% | 26% | -3%
Cc1nnc(NC(=O)CSc2nnc(C3CC3)n2C(C)C)s1 | . | . | . | . | 5% | .
CCOC(=O)c1ccccc1NC(=O)N1CCn2c(C)ccc2C1CC (stereo not drawn) | -3% | 22µM* | -17% | 29% | 47% | -11%
COCCn1c(C)cc(/C=C2/SC(=O)N(C(C)C(=O)OC)C2=O)c1C (stereo not drawn) | 5% | ? | ? | -6% | ? | ?
COc1cc(/C=C/C(=O)OCC(=O)NCc2ccco2)ccc1OC(F)F | -14% | 40µM* | -17% | 3% | -4% | -27%

Screening results from PubChem BioAssay.
